Experimental data published in PubChem BioAssay (EPA / NIEHS).
Records with an inconclusive call do not appear. Active and inactive are the calls of the source. Rule for the calls: active = hit-call score of the fitted dose curve at least 0.9, where 1 is the maximum; inconclusive = response in the unintended direction; inactive = score below 0.9.

biological target: human Peroxisome Proliferator-activated Receptor delta (PPARd), PPARD (gene 5467) (UniProt Q03181); experiment: ATG_PPARd_TRANS: Attagene TRANS-FACTORIAL HepG2 Assay for human Peroxisome Proliferator-activated Receptor delta (PPARd) (AID 2283002)
Description: ATG_TRANS is a cell-based, multiplexed-readout assay that uses HepG2, a human liver cell line, with measurements taken at 24 hours after chemical dosing in a 24-well plate.ATG_PPARd_TRANS is one of 30 assay component(s) measured or calculated from the ATG_TRANS assay. It is designed to make measurements of mRNA induction, a form of inducible reporter, as detected with fluorescence intensity signals by Reverse transcription polymerase chain reaction (RT-PCR) and Capillary electrophoresis technology.Data from the assay component ATG_PPARd_TRANS was analyzed into 1 assay endpoint. This assay endpoint, ATG_PPARd_TRANS, was analyzed in the positive analysis fitting direction relative to DMSO as the negative control and baseline of activity. Using a type of inducible reporter, measures of mRNA for gain-of-signal activity can be used to understand the reporter gene at the transcription factor-level as they relate to the gene PPARD. Furthermore, this assay endpoint can be referred to as a primary readout, because this assay has produced multiple assay endpoints where this one serves a reporter gene function. To generalize the intended target to other relatable targets, this assay endpoint is annotated to the nuclear receptor intended target family, where the subfamily is non-steroidal.
Human liver HepG2 cells are transiently transfected with multiple reporter transcription units (MRTUs) in 6-well plates using FuGene 6 reagent (Roche; 3 ml FuGene/1 mg DNA). The MRTU constructs are regulated by a cis-regulating element (promoter). […] A major difference between the CIS and TRANS system is that in CIS activities of endogenous TFs are measured, whereas the TRANS assay evaluates changes in activities of exogenous, chimeric NR-Gal4 proteins. […] At the end of 24 hour incubation, total RNA was isolated using TriZol reagent (Invitrogen). The isolated RNA is then reverse-transcribed using oligo(dT) primer and Mo-MLV reverse transcriptase (Invitrogen) with DNAse I (Ambion) treatment for 30 min. The one-tenth of the produced cDNA was amplified by PCR using Taq DNA polymerase (Invitrogen) and two reporter sequence-specific primers. The PCR products were fluorescently labeled by primer extension with 6-arboxyfluorescein (6-FAM) 5'-labeled reporter sequence-specific primer (2 min at 95 C, 20 s at 68 C and 10 min at 72 C) and these products were digested with 5U of HpaI (New England Biolabs) for 2h at 37 C. The fragments were purified using Qiaquick PCR columns (Qiagen), analyzed on an ABI 3130xL genetic analyzer (Applied Biosystems) with peak positions identified by using a set of X-rhodamine (ROX)-labeled MapMarker1000 molecular weight standards (BioVentures). The raw capillary electrophoresis data was processed using Attagraph software (Attagene).

Sequence of human Peroxisome Proliferator-activated Receptor delta (PPARd), PPARD (gene 5467) (Q03181 whole entry, looked up): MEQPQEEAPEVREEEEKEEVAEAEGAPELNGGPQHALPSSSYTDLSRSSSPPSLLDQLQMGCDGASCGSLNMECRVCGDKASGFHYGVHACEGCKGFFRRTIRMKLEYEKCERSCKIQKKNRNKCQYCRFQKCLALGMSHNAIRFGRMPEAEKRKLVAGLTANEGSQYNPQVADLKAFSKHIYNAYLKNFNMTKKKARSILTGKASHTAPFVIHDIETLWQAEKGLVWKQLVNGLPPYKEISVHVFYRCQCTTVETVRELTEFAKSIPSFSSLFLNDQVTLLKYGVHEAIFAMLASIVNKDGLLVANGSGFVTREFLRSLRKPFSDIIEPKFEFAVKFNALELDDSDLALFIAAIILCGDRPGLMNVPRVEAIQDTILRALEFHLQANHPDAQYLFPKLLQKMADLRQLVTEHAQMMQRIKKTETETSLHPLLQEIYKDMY

Row | SMILES | outcome
1 | Cc1ncc([C@@H](CCCCCCc2ccc3c(n2)NCCC3)CC(=O)O)cn1 | inactive
2 | OCCNCCO | inactive
3 | O=C(Cl)C(F)(F)C(F)(F)C(F)(F)C(=O)Cl | inactive
4 | C=CCc1cc(S(=O)(=O)c2ccc(O)c(CC=C)c2)ccc1O | inactive
5 | O=C(O)c1ccc2c(c1)nc(C(=O)NC1CCN(C3CC3)CC1)n2Cc1cc(-c2ccc(Cl)s2)on1 | inactive
6 | c1ccc(C(O[C@@H]2CCCN(CCc3ccc4c(c3)OCO4)C2)c2ccccc2)cc1 | inactive
7 | O=S1(=O)CCCO1 | inactive
8 | CCOc1ccc2[nH]cc(C(=O)NCc3ccccc3)c(=O)c2n1 | inactive
9 | FC(F)(F)C(F)(F)C(F)(F)C(F)(F)C(F)(F)C(F)(F)I | inactive
10 | Cn1cc[nH]c1=S | inactive
11 | CCOC(N)=O | inactive
12 | FC(F)C(F)(F)COCC1CO1 (stereo not given) | inactive
13 | Cc1nc(-c2ccccn2)ncc1C(=O)Nn1cc(C)c2cc(F)ccc21 | inactive
14 | O=C1CN(N=Cc2ccc([N+](=O)[O-])o2)C(=O)N1 | inactive
15 | CCCCCOC(C)=O | inactive
16 | CCc1cccc(CC)c1N | inactive
17 | O=c1[nH]cnc2c1ncn2[C@H]1CC[C@@H](CO)O1 | inactive
18 | O=C(O)[C@H](O)[C@@H](O)C(=O)O | inactive
19 | NCC(F)(F)C(F)(F)C(F)(F)C(F)(F)F | inactive
20 | O=S(=O)(O)CCC(F)(F)C(F)(F)C(F)(F)C(F)(F)C(F)(F)C(F)(F)F | inactive

Row | SMILES | outcome
21 | Cc1cccc(O)c1C | inactive
22 | CCCCCCCC1CCC(=O)O1 (stereo not given) | inactive
23 | O=C(NO)C1(NS(=O)(=O)c2ccc(Oc3ccc(F)cc3)cc2)CCOCC1 | inactive
24 | c1ccc2c(c1)-c1cccc3c1c-2cc1ccccc13 | inactive
25 | NC(N)=O | inactive
26 | CCCCOC(=O)c1ccccc1 | inactive
27 | OCCC(F)(F)C(F)(F)C(F)(F)C(F)(F)F | inactive
28 | FC(F)=C(F)C(F)(F)C(F)(F)C(F)(F)C(F)(F)C(F)(F)C(F)(F)F | inactive
29 | O=S(=O)(O)c1ccc(N=Nc2c(O)ccc3cc(S(=O)(=O)O)ccc23)cc1 | inactive
30 | Nc1ccn([C@@H]2O[C@H](CO)[C@@H](O)[C@@H]2O)c(=O)n1 | inactive
31 | FC(F)(F)COC(OCC(F)(F)F)OCC(F)(F)F | inactive
32 | NNC(=O)c1ccncc1 | inactive
33 | C[C@@H](Oc1ccc(CNC(=O)c2cccnc2Oc2ccc3c(c2)OCO3)c(F)c1)C(=O)O | inactive
34 | CCn1nc(C)c2c1C(=O)NCC(c1ccc(O)cc1)=N2 | inactive
35 | Cc1nccn1-c1ccc(Sc2cccc(C3(C(N)=O)CCOCC3)c2)cc1 | inactive
36 | S=P(N1CC1)(N1CC1)N1CC1 | inactive
37 | CCCc1ccccc1 | inactive
38 | O=C(N[C@H](CO)[C@H](O)c1ccc([N+](=O)[O-])cc1)C(Cl)Cl | inactive
39 | CC(C)c1nnc2ccc(-c3ocnc3-c3cc(F)ccc3F)cn12 | inactive
40 | CNC(C)=O | inactive
